Results filed as inconclusive are left out. Active and inactive are the calls of the source. Calls come from the whole dose curve; as a rule, active = well fitted inhibition curve with a large enough effect; inconclusive = small, poorly fitted or top-dose-only effect; inactive = flat fitted curve, though single readings scatter.
Columns and labels:
Experiment in all cases: Cytotoxic Profiling of Annotated Libraries Using Quantitative High-Throughput Screening (AID 1296008); note: nearly all actives have a fitted effect of over 60% in size
Settings in all cases: Five cell lines viability, CellTiter-Glo ATP luminescence, 48-72 h; max response: active compounds read low
HEK293 = tested on: HEK293
How it was run: (§1)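 Cells exposed to compounds for 48 or 72 hr at 37 degrees Celsius. Viability read as ATP-coupled luminescence with CellTiter-Glo after 10 min at room temperature.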

HaCat = tested on: HaCat
How it was run: as §1

KB-3-1 = tested on: KB-3-1
How it was run: as §1

NIH3T3 = tested on: NIH3T3
How it was run: as §1
% is set by controls: 0 for no effect and ±100 for the full control effect; potency is the fitted concentration of half-maximal effect.

COc1cc2c(cc1O)[C@H](c1ccc(O[C@@H]3O[C@H](CO)[C@@H](O)[C@H](O)[C@H]3O)c(OC)c1)[C@@H](CO)[C@](O)(CO)C2
inactive: max response (HEK293) 2.27% | max response (HaCat) -2.06% | outcome (KB-3-1) | max response (NIH3T3) 2.92%

CC(C)(C)c1ccc(S(=O)(=O)NCc2ccc(C(=O)Nc3cccnc3)cc2)cc1
active: Potency (HEK293) 326 nM | Potency (HaCat) 6510 nM | Potency (KB-3-1) 731 nM | Potency (NIH3T3) 3660 nM

NC1CCC(Nc2cc(-c3cccc(NCc4cccc(F)c4)n3)c(Cl)cn2)CC1 (stereo unspecified)
active: Potency (HEK293) 259 nM | Potency (HaCat) 1030 nM | Potency (KB-3-1) 366 nM | Potency (NIH3T3) 1160 nM

COc1cc(C(=O)O)ccc1OC1OC(CO)C(O)C(O)C1O (stereo unspecified)
inactive: max response (HEK293) -3.87% | max response (HaCat) 0.774% | outcome (KB-3-1) | max response (NIH3T3) -5.21%

COc1cc(C2Oc3c(OC)cc(CCCO)cc3C2CO)ccc1O[C@H]1O[C@H](C)[C@@H](O)[C@H](O)[C@@H]1O (stereo partly specified)
inactive: max response (HEK293) -0.663% | max response (HaCat) -14.3% | max response (KB-3-1) -4.42% | max response (NIH3T3) 2.77%

CCOc1ccc(NC(=S)N2CCC(C(O)(c3ccccc3)c3ccccc3)CC2)cc1
inactive: max response (HEK293) -4.42% | max response (HaCat) 1.92% | outcome (KB-3-1) | max response (NIH3T3) -1.64%

C=C(C(=O)O)C1CC2=C(C)CCCC2(C)C[C@@H]1O (stereo partly specified)
inactive: max response (HEK293) -3% | max response (HaCat) 0.301% | outcome (KB-3-1) | max response (NIH3T3) 4.2%

C=C1CC[C@@H]2[C@@](C)(CO[C@@H]3O[C@H](CO)C(O)[C@H](O)C3O)[C@H](O)CC[C@@]2(C)[C@@H]1CC/C(C)=C/CO (stereo partly specified)
inactive: max response (HEK293) 1.32% | max response (HaCat) -3.82% | outcome (KB-3-1) | max response (NIH3T3) -10.1%

CC1=C(CO)C(=O)O[C@@H]([C@@H](C)[C@H]2CC[C@H]3[C@@H]4C[C@H]5O[C@]56[C@@H](O)C=CC(=O)[C@]6(C)[C@H]4CC[C@]23C)C1
active: Potency (HEK293) 1120 nM | Potency (HaCat) 3170 nM | Potency (KB-3-1) 2820 nM | Potency (NIH3T3) 5630 nM

Cc1cc(OCc2nnc(SC3CCCC3)n2-c2cccnc2)ccc1-c1ccc(S(C)(=O)=O)cc1
active: Potency (HEK293) 291 nM | Potency (HaCat) 4610 nM | Potency (KB-3-1) 1460 nM | Potency (NIH3T3) 10300 nM

O=C1NC2CCc3nc4ccccc4c(=O)n3C2=Nc2ccccc21 (stereo unspecified)
inactive: max response (HEK293) -3.35% | max response (HaCat) 3.54% | outcome (KB-3-1) | max response (NIH3T3) 4.44%

O=C(NOCC(O)CO)c1ccc(F)c(F)c1Nc1ccc(I)cc1F (stereo unspecified)
inactive: max response (HEK293) 2.15% | max response (HaCat) -79.3% | outcome (KB-3-1)
active: Potency (NIH3T3) 1840 nM

O=C(O)COCCN1CCN([C@H](c2ccccc2)c2ccc(Cl)cc2)CC1
inactive: max response (HEK293) -2.41% | max response (HaCat) -30.6% | max response (KB-3-1) 0.104% | max response (NIH3T3) 0.14%

C[C@@H]1O[C@@H](O[C@@H]2[C@@H](O[C@@H]3O[C@@H](C)[C@H](O[C@@H]4OC[C@H](O)[C@H](O[C@@H]5OC[C@@H](O)[C@H](O)[C@H]5O)[C@H]4O)[C@@H](O[C@@H]4OC[C@](O)(CO)[C@H]4O)[C@H]3O)[C@H](OC(=O)[C@]34CCC(C)(C)C[C@H]3C3=CCC5[C@@]6(C)C[C@H](O)[C@H](O[C@@H]7O[C@H](CO[C@@H]8OC[C@H](O)[C@H](O)[C@H]8O)[C@@H](O)[C@H](O)[C@H]7O)C(C)(C)C6CC[C@@]5(C)[C@]3(C)C[C@H]4O)OC[C@H]2O)[C@H](O)[C@H](O)[C@H]1O (stereo partly specified)
inactive: max response (HEK293) 0.0429% | max response (HaCat) 0.757% | max response (KB-3-1) 9.59% | max response (NIH3T3) 0.953%

O=C(O)c1cc(-c2c(-c3ccccc3)nn3ccccc23)n[nH]c1=O
inactive: max response (HEK293) -2.65% | max response (HaCat) -37.3% | outcome (KB-3-1) | max response (NIH3T3) -3.95%

C=C(C)[C@@H]1CC[C@]2(C)CC[C@]3(C)[C@H](CC[C@@H]4[C@@]5(C)CC[C@@H](O)C(C)(C)[C@@H]5CC[C@]43C)[C@@H]12
inactive: max response (HEK293) -21% | max response (HaCat) 0.908% | max response (KB-3-1) -4.19% | max response (NIH3T3) 1.04%

COc1ccc([C@@H]2OC[C@H]3[C@@H]2CO[C@@H]3c2ccc(OC3OC(CO)C(O)C(O)C3O)c(OC)c2)cc1OC (stereo partly specified)
inactive: max response (HEK293) -3.32% | max response (HaCat) -0.266% | max response (KB-3-1) 8.67% | max response (NIH3T3) -7.42%

CC1(C)CC[C@@]2(C(=O)O[C@@H]3O[C@H](CO)[C@@H](O)[C@H](O)[C@H]3O)C(C1)C1=CCC3[C@@]4(C)CC[C@@H](O[C@@H]5O[C@H](C(=O)O)[C@@H](O[C@@H]6OC[C@@H](O)[C@H](O)[C@H]6O)[C@H](O[C@@H]6OC[C@](O)(CO)[C@H]6O)[C@H]5O)C(C)(C)C4CC[C@@]3(C)[C@]1(C)C[C@H]2O (stereo partly specified)
inactive: max response (HEK293) -3.68% | max response (HaCat) 4.43% | outcome (KB-3-1) | max response (NIH3T3) -2.09%

CC(=O)OC1C[C@]2(C)C(O)CC(C)=C[C@H](OC(=O)c3ccc(O)cc3)C2[C@]1(O)C(C)C (stereo partly specified)
inactive: max response (HEK293) -3.03% | max response (HaCat) -0.241% | max response (KB-3-1) 4.36% | max response (NIH3T3) 3.62%

C/C1=C\CC[C@]2(C)O[C@@H]2[C@H](O)[C@H](C(C)C)[C@H](OC(=O)/C=C/c2ccccc2)C1
inactive: max response (HEK293) -26.5% | max response (HaCat) -5.06% | max response (KB-3-1) -3.73% | max response (NIH3T3) 2.07%

COc1cc(/C=C/C(=O)OC[C@H]2O[C@@](CO)(O[C@H]3O[C@H](CO)[C@@H](O)[C@H](O)[C@H]3O)[C@@H](OC(=O)/C=C/c3ccc(O)c(OC)c3)[C@@H]2O)ccc1O
inactive: max response (HEK293) 4.27% | max response (HaCat) -7.21% | max response (KB-3-1) -7.62% | max response (NIH3T3) 0.754%

O=C(O)CC1CCC(c2ccc(-c3ccc4nc(C(=O)NCc5ccc(OC(F)(F)F)cc5)cn4c3)cc2)CC1 (stereo unspecified)
inactive: max response (HEK293) -9.35% | max response (HaCat) -3.96% | max response (KB-3-1) -0.0408% | max response (NIH3T3) -0.598%

COC(=O)/C=C/C12COC(C)(C)C1C(O)C(OC(C)=O)C1(C)C2CCC2(C)C(c3ccoc3)OC(=O)C3OC321 (stereo unspecified)
inactive: max response (HEK293) -22.6% | max response (HaCat) -1.09% | max response (KB-3-1) -5.77% | max response (NIH3T3) -16.9%

CC1(C)CC[C@]2(C(=O)O)CC[C@]3(C)C(=CCC4[C@@]5(C)CC[C@H](O[C@@H]6O[C@H](C(=O)O)[C@@H](O[C@@H]7OC[C@@H](O)[C@H](O)[C@H]7O)[C@H](O)[C@H]6O)C(C)(C)C5CC[C@]43C)C2C1O (stereo partly specified)
inactive: max response (HEK293) 2.41% | max response (HaCat) -24% | outcome (KB-3-1) | max response (NIH3T3) -13.7%

COC(=O)C[C@H]1C(C)(C)[C@H](OC(C)=O)C2CC3=C4CC(=O)O[C@@H](c5ccoc5)[C@]4(C)CCC3[C@@]1(C)C2=O (stereo partly specified)
inactive: max response (HEK293) -19.9% | max response (HaCat) 1.4% | max response (KB-3-1) 4.19% | max response (NIH3T3) -4.77%

C=C(C(=O)O)C1CCC2(C)CCC(O)C(=C)C2C1 (stereo unspecified)
inactive: max response (HEK293) -0.847% | max response (HaCat) -10.5% | outcome (KB-3-1) | max response (NIH3T3) -5.34%

C=C1C[C@]23C[C@H]1CC[C@H]2[C@@]1(C)CCC[C@@]2(C)C(=O)O[C@@H]([C@@H]3O)[C@@H]12
inactive: max response (HEK293) -8.12% | max response (HaCat) -2.64% | outcome (KB-3-1) | max response (NIH3T3) -6.16%

C=C1C(=O)O[C@H]2[C@H]1CC/C(C)=C/CC[C@@]1(C)O[C@@H]21
inactive: max response (HEK293) -18.1% | max response (HaCat) -3.65% | max response (KB-3-1) -4.28% | max response (NIH3T3) 0.479%

CC(CO)C1CCC2(C)CC3C(CO)CC(O)C3C(C)(O)C/C=C/12 (stereo unspecified)
inactive: max response (HEK293) -10.5% | max response (HaCat) -5.8% | outcome (KB-3-1) | max response (NIH3T3) 0.217%

CC(C)C1=CC2C(CC[C@]2(C)O)[C@](C)(O)CC1 (stereo partly specified)
inactive: max response (HEK293) -1.9% | max response (HaCat) 2.33% | outcome (KB-3-1) | max response (NIH3T3) 2.57%

N#C[C@@H]1C[C@H](F)CN1C(=O)CNC1[C@H]2CN(C(=O)c3ccc(F)cc3)C[C@@H]12 (stereo partly specified)
inactive: max response (HEK293) 2.87% | max response (HaCat) -7.89% | max response (KB-3-1) 1.86% | max response (NIH3T3) -2.06%

CC(=O)/C=C/[C@H]1[C@](C)(O)[C@@H](O)[C@H](OC(C)=O)C2C(C)(C)CCC[C@@]21C (stereo partly specified)
inactive: max response (HEK293) -3.84% | max response (HaCat) -21.7% | outcome (KB-3-1) | max response (NIH3T3) -10.6%

C[C@@H]1CN(Cc2ncccn2)C[C@H]1c1nc2c(cnn2C2CCOCC2)c(=O)[nH]1
inactive: max response (HEK293) -4.3% | max response (HaCat) 0.321% | max response (KB-3-1) -1.41% | max response (NIH3T3) -4.05%

C[C@@H]1CC[C@@]2(OC1)O[C@H]1C[C@H]3[C@@H]4CC=C5C[C@@H](O)CC[C@]5(C)[C@H]4CC[C@]3(C)[C@H]1[C@@H]2C
inactive: max response (HEK293) -1.54% | max response (HaCat) 4.49% | max response (KB-3-1) -3.17% | max response (NIH3T3) -1.68%

CC12CCC3c4ccc(OC5OC(C(=O)O)C(O)C(O)C5O)cc4CCC3C1CCC2O (stereo unspecified)
inactive: max response (HEK293) 3.31% | max response (HaCat) 0.389% | outcome (KB-3-1) | max response (NIH3T3) 3.14%

O=C1CCC=CC1(O)C(=O)OCc1ccccc1O[C@@H]1O[C@H](CO)[C@@H](O)[C@H](O)[C@H]1O (stereo partly specified)
inactive: max response (HEK293) -24.1% | max response (HaCat) -22.3% | max response (KB-3-1) -1.56% | max response (NIH3T3) -27.2%

COc1ccc(C[C@H](N)C(=O)N[C@@H]2[C@H](O)[C@H](n3cnc4c(N(C)C)ncnc43)O[C@@H]2CO)cc1
active: Potency (HEK293) 1160 nM | Potency (HaCat) 1460 nM | Potency (KB-3-1) 731 nM | Potency (NIH3T3) 4610 nM

O=C(NCc1ccc(S(=O)(=O)c2cc(F)cc(F)c2)cc1)c1ccc2nccn2c1
active: Potency (HEK293) 5.2 nM | Potency (HaCat) 32.6 nM | Potency (KB-3-1) 4.6 nM | Potency (NIH3T3) 46.1 nM

CC1(C)CC[C@]2(C(=O)O[C@@H]3O[C@H](CO)[C@@H](O)[C@H](O)[C@H]3O)CC[C@]3(C)C(=CCC4[C@@]5(C)C[C@@H](O)[C@H](O)[C@@](C)(CO)C5CC[C@]43C)C2[C@@H]1O (stereo partly specified)
inactive: max response (HEK293) -3.93% | max response (HaCat) -9.78% | outcome (KB-3-1) | max response (NIH3T3) 2.98%
